Test results: PubChem BioAssay (Tox21)
Values joined by “and” are separate entries in the source; they are usually repeats but may differ in a detail not shown here. Identical values can stand only once. Inconclusive results are not listed. More than one record can exist for a structure, and the calls need not agree. Active and inactive are the calls of the source. Calls follow the shape of the dose curve; as a rule, active = well fitted cell-killing curve with a large enough effect in the repeat runs; inconclusive = weak or mixed curves; inactive = no such curve, though single readings can be large or run the other way.

Assay: qHTS assay to identify small molecule agonists of the peroxisome proliferator-activated receptor delta (PPARd) signaling pathway - cell viability counter screen (AID 743211); also: nearly all actives have a fitted effect of over 55% in size
Details: PPARd-bla HEK293H viability, CellTiter-Glo luminescence, 17 h; series mostly up to 62.6 µM; activity change, negative = cytotoxicity: at the top concentration
Description: U.S. Tox21 Program National Center for Advancing Translational Sciences [NCATS] NIH Chemical Genomics Center [NCGC] U.S. Environmental Protection Agency [EPA] National Institutes of Environmental Health Sciences [NIEHS] National Toxicology Program [NTP] U.S. Food and Drug Administration [FDA] Tox21 Assay Overview: The peroxisome proliferator-activated receptors (PPARs) are lipid-activated transcription factors of the nuclear receptor superfamily with three distinct subtypes namely PPAR alpha, PPAR delta (PPARd) and PPAR gamma. All these subtypes heterodimerizes with Retinoid X receptor (RXR) and have different physiological functions. […] To identify the compounds that activate PPAR-delta signaling, GeneBLAzer PPAR delta UAS-bla HEK293H cell line (Invitrogen, Carlsbad, CA, USA) containing a beta-lactamase reporter gene under the control of an Upstream Activator Sequence (UAS) was used to screen the Tox21 compound library. The cytotoxicity of the Tox21 compound library against the PPARd-bla cell line was tested in parallel by measuring the cell viability using CellTiter-Glo assay (Promega, Madison, WI) in the same wells.
Tox21 Assay Protocol Summary: PPARd-bla cells were dispensed at 3000 cells/6uL/well in 1536-well black wall/clear bottom plates using a Multidrop Combi (Thermo Fisher Scientific, Waltham, MA) dispenser. After the assay plates were incubated at 37 C and 5% CO2 for 5 h, 23 nL of compounds dissolved in DMSO, positive controls or DMSO only was transferred to the assay plate by a Pintool station (Kalypsys, San Diego, CA). The assay plates were incubated at 37C for 17 h. After 1 uL of LiveBLAzerTM B/G FRET substrate was added using a Bioraptr Flying Reagent Dispenser (FRD) workstation (Beckman Coulter, Indianapolis, IN, USA), the plates were incubated at room temperature for 2 h, and fluorescence intensity was measured by an Envision plate reader (PerkinElmer, Shelton, CT). For cell viability readout that measures cytotoxicity, 3 ul/well of CellTiter-Glo reagent was added into the assay plates using a Bioraptr FRD. After 30 min incubation at room temperature, the luminescence intensity in the plates was measured using a ViewLux plate reader (PerkinElmer).
% is scaled to controls: 0 for no effect and ±100 for the full control effect; potency is read from the fitted curve at half-maximal effect.

Row | SMILES | activity change, negative = cytotoxicity | Potency
1 | O=c1[nH]c2ccccc2o1 | 4.14% (inactive) | –
2 | CCOP(=O)(CN(CCO)CCO)OCC | 3.39% (inactive) | –
3 | NNCc1ccccc1 | 1.89% [at 81.1 µM] (inactive) | –
4 | O=C/C=C/c1ccco1 | -0.647% (inactive) | –
5 | CCCCCCC(=O)CCCCCC/C=C/C[C@@H](O)[C@H](O)[C@@](N)(CO)C(=O)O | -0.202% [at 29.1 µM] (inactive) | –
6 | CCOP(=S)(OCC)Oc1ccc(Cl)cc1Cl | 1.13% (inactive) | –
7 | C#CC(C)(C)O | 0.0513% [at 81.1 µM] (inactive) | –
8 | CS(=O)(=O)c1ccc(C(=O)C2C(=O)CCCC2=O)c(Cl)c1COCC(F)(F)F | 2.25% (inactive) | –
9 | CCC1(c2ccccc2)C(=O)N(COC)C(=O)N(COC)C1=O | -0.516% (inactive) | –
10 | CC[C@@H](CO)NC(=O)[C@@H]1C=C2c3cccc4c3c(cn4C)C[C@H]2N(C)C1 | 0.0795% (inactive) | –
11 | CC(Cc1ccccc1)NCCn1cnc2c1c(=O)n(C)c(=O)n2C (stereo not given) | 0.999% [at 81.1 µM] (inactive) | –
12 | CCNc1nc(NCC)nc(SC)n1 | 10.7% (inactive) | –
13 | ClCOCCl | 5.52% [at 81.1 µM] (inactive) | –
14 | CCc1cc(OC)c(C[C@H](C)N)cc1OC | -17.8% [at 81.1 µM] (inactive) | –
15 | O=C1C2CC=CCC2C(=O)N1SC(Cl)(Cl)Cl (stereo not given) | – | inactive and 10.8 µM (active)
16 | CCCN1CCC[C@@H]2Cc3nc(N)ncc3C[C@H]21 | -0.323% (inactive) | –
17 | CC1NCCOC1c1ccccc1 (stereo not given) | 4.24% (inactive) | –
18 | CC1N=C(N)OC1c1ccccc1 (stereo not given) | -6.15% [at 81.1 µM] (inactive) | –
19 | c1cncc([C@@H]2CCCCN2)c1 | 2.05% (inactive) | –
20 | CC(O)CCl (stereo not given) | 0.0818% (inactive) | –

Row | SMILES | activity change, negative = cytotoxicity | Potency
21 | OP(O)c1ccccc1 | 3.55% [at 81.1 µM] (inactive) | –
22 | N#CC(Br)(Br)C(N)=O | -0.508% (inactive) | –
23 | O=CCCl | 2.1% (inactive) | –
24 | Cc1ccc(S(=O)(=O)N[C@@H](CCCCN)C(=O)CCl)cc1 | -16.6% (inactive) | –
25 | CCCCCCCCBr | -1.67% (inactive) | –
26 | COc1cccc([C@@]2(O)CCCC[C@@H]2CN(C)C)c1 | 4.39% (inactive) | –
27 | CCN[C@H](C)Cc1cccc(C(F)(F)F)c1 | -1.64% [at 81.1 µM] (inactive) | –
28 | CC(C)(N)Cc1ccc(Cl)cc1 | -15.4% (inactive) | –
29 | CC[C@@H](CO)NC(=O)[C@@H]1C=C2c3cccc4[nH]cc(c34)C[C@H]2N(C)C1 | 5.82% (inactive) | –
30 | CCN[C@@H](C)Cc1cccc(C(F)(F)F)c1 | 1.59% (inactive) | –
31 | CC(C)[N+](C)(CCC(C(N)=O)(c1ccccc1)c1ccccc1)C(C)C | 7.09% (inactive) | –
32 | CC#Cc1cc(C)nc(Nc2ccccc2)n1 | -0.288% (inactive) | –
33 | CC[C@H](O)C(C[C@H](C)N(C)C)(c1ccccc1)c1ccccc1 | -15.2% [at 81.1 µM] (inactive) | –
34 | CON(C)C(=O)Nc1ccc(Br)cc1 | -6.97% (inactive) | –
35 | C[C@H](N)C(=O)c1ccccc1 | 2.16% [at 81.1 µM] (inactive) | –
36 | N[C@@H]1C[C@H]1c1ccccc1 | -1.27% (inactive) | –
37 | CCCCCCCC(=O)Cl | 3.18% [at 81.1 µM] (inactive) | –
38 | O=C(O)C(Cl)Br (stereo not given) | -10.2% [at 81.1 µM] (inactive) | –
39 | CC(C)(C)NC[C@H](O)c1ccc(O)cc1Cl | -7.31% (inactive) | –
40 | CC(C)N(Cc1ccccc1)C(=O)C(C)(C)C | 0.702% (inactive) | –
